Eight molecules from PubChem BioAssay (NCI) can be followed below.

Among the test systems are MOLT-4 leukemia; SR leukemia; RPMI-8226 leukemia; OVCAR-8 ovarian; OVCAR-5 ovarian; SK-OV-3 ovarian; IGROV1 ovarian; OVCAR-3 ovarian; HS 578T breast; NCI/ADR-RES ovarian; T-47D breast; BT-549 breast; MDA-MB-435 melanoma; SW-620 colon; MCF7 breast; HCT-116 colon; HCC-2998 colon; KM12 colon.
Common to all, as to experiment: NCI-60 one-dose screen, 48 h (100 = growth as untreated, 0 = no growth, -100 = all killed)
Common to all, as to conditions: 10 µM unless noted

Molecules are shown by their SMILES. The panel holds about 83,000 compounds, 20% with a hit somewhere; the sample as a whole holds those more often.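 Testing used 96-well plates and a 48-hour single-concentration exposure. Example: -40 means 40% of the starting cells died.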 Values without a mark were called inactive. The source made the active and inactive calls. How the source made its calls: active means growth percent below 10; inactive means the rest.

Consider `CO[C@H]1[C@H](O[C@@H]2C[C@@H]3C/C=C/C(=O)O[C@@H](CO)C[C@H](O)[C@@H]4C[C@H](C)[C@H](C/C=C\C=C\[C@H](C)C[C@H](C2)O3)O4)O[C@@H](C)[C@H](O)[C@H]1O`, for which the growth with MOLT-4 leukemia is 43.8%; in the experiment on SR leukemia, 85.2%; with RPMI-8226 leukemia, 28.1%; in the experiment on OVCAR-8 ovarian, 42.6%; in the experiment on OVCAR-5 ovarian it was 71.2%; in the experiment on SK-OV-3 ovarian it was 54%. Further, the growth was 71% in the experiment with IGROV1 ovarian; 60.2% in the experiment on OVCAR-3 ovarian; 95.1% in the experiment with HS 578T breast; 55.8% in the experiment on NCI/ADR-RES ovarian; 20.8% with T-47D breast; 53.9% with BT-549 breast. Moreover, the growth was 64.3% in the experiment on MDA-MB-435 melanoma; 76.6% with SW-620 colon; 29.1% in the experiment with MCF7 breast; 57% with HCT-116 colon; 53.6% in the experiment on HCC-2998 colon; 68.1% in the experiment with KM12 colon.
Take `O=P1(N(CCCl)CCCl)NCCCO1` (stereo unspecified): the growth in the experiment with MOLT-4 leukemia is 96.8%; with SR leukemia, 99%; with RPMI-8226 leukemia it was 103%; in the experiment on OVCAR-8 ovarian, 102%; with OVCAR-5 ovarian, 108%; with SK-OV-3 ovarian, 111%. Further, the growth in the experiment on IGROV1 ovarian is 114%; with OVCAR-3 ovarian it was 121%; with HS 578T breast it was 115%; in the experiment on NCI/ADR-RES ovarian it was 108%; with T-47D breast it was 113%; with BT-549 breast, 106%. Besides, the growth in the experiment with MDA-MB-435 melanoma is 107%; in the experiment with SW-620 colon, 102%; in the experiment with MCF7 breast it was 96.8%; with HCT-116 colon it was 104%; with HCC-2998 colon, 100%; with KM12 colon it was 111%.
In the case of `CSc1cc(/C=C(\C)[C@@H]2C[C@@H]3O[C@]3(C)CCC[C@H](C)[C@H](O)[C@@H](C)C(=O)C(C)(C)[C@@H](O)CC(=O)O2)n(CCNC(=O)OC(C)(C)C)n1`, the growth in the experiment with MOLT-4 leukemia was 42.7%; in the experiment on SR leukemia, 37.7%; in the experiment with RPMI-8226 leukemia it was 29.7%; in the experiment with OVCAR-8 ovarian, 55.5%; with OVCAR-5 ovarian, 59.8%; with SK-OV-3 ovarian, 79.9%. Also, the growth in the experiment on IGROV1 ovarian was 54.4%; in the experiment with OVCAR-3 ovarian it was 28.8%; in the experiment on HS 578T breast it was 75.5%; in the experiment with NCI/ADR-RES ovarian, 40.4%; in the experiment on T-47D breast, 66.2%; with BT-549 breast, 71.4%. The growth was -19.8% (active) in the experiment with MDA-MB-435 melanoma; 31.3% with SW-620 colon; 33.3% with MCF7 breast; 26.7% in the experiment with HCT-116 colon; 54.7% in the experiment on HCC-2998 colon; 23.1% in the experiment with KM12 colon.
With `Cc1cc(NC(=O)NCCCOc2ccc(N3C(N)=NC(N)=NC3(C)C)cc2Cl)ccc1S(=O)(=O)F`, the growth was 37.5% in the experiment on MOLT-4 leukemia; 22.4% in the experiment with SR leukemia; 36.6% in the experiment on RPMI-8226 leukemia; 31.7% in the experiment with OVCAR-8 ovarian; 43.1% in the experiment with OVCAR-5 ovarian; 65.3% in the experiment with SK-OV-3 ovarian. The growth in the experiment with IGROV1 ovarian is 25%; in the experiment with OVCAR-3 ovarian, 24.2%; in the experiment with HS 578T breast, 60.3%; with NCI/ADR-RES ovarian it was 100%; in the experiment with T-47D breast, 51.1%; in the experiment on BT-549 breast, 59.9%. The growth in the experiment on MDA-MB-435 melanoma was 27.7%; in the experiment on SW-620 colon, 18.5%; in the experiment with MCF7 breast it was 25.5%; with HCT-116 colon, 17.8%; in the experiment on HCC-2998 colon, 7.8% (active); in the experiment on KM12 colon, 20.9%.
As for `COc1ccc2c(c1)c(-c1nc(-c3cn(C)c4ncccc34)cs1)cn2CCCCN1CCOCC1`, the growth was -15.6% (active) in the experiment on MOLT-4 leukemia; -5.63% (active) in the experiment on SR leukemia; -18.1% (active) with RPMI-8226 leukemia; 48.5% in the experiment with OVCAR-8 ovarian; 56.9% in the experiment on OVCAR-5 ovarian; 79.7% in the experiment on SK-OV-3 ovarian. In addition, the growth in the experiment with IGROV1 ovarian was 67.8%; with HS 578T breast, 18.8%; with T-47D breast, 64.5%; in the experiment with BT-549 breast it was 76.8%; in the experiment with MDA-MB-435 melanoma, -83.4% (active); in the experiment on SW-620 colon, -77.1% (active). For the same molecule, the growth is 15.1% with MCF7 breast, 11.4% in the experiment on HCT-116 colon, 7.68% (active) with HCC-2998 colon and -5.62% (active) in the experiment with KM12 colon.
Regarding `C#Cc1cccc(Nc2nc(Cl)nc3cc(NC(=O)CF)ccc23)c1`, the growth was 80% in the experiment on MOLT-4 leukemia; 22.1% in the experiment on SR leukemia; 103% in the experiment with RPMI-8226 leukemia; 88.2% in the experiment with OVCAR-8 ovarian; 78.7% in the experiment on OVCAR-5 ovarian; 81.5% in the experiment on SK-OV-3 ovarian. The growth is 75.4% with IGROV1 ovarian; 53.5% in the experiment with OVCAR-3 ovarian; 53.9% with NCI/ADR-RES ovarian; 79.5% with T-47D breast; 72.2% with BT-549 breast; -19.1% (active) with MDA-MB-435 melanoma. Further, the growth was 48.2% with MCF7 breast, 42.4% in the experiment with HCT-116 colon, 78.2% in the experiment on HCC-2998 colon and 40.1% with KM12 colon.
Take `CC[C@H](C)[C@H](NC(=O)c1ncccn1)C(=O)N(C)[C@H](C[C@@H](OC(C)=O)c1nc(C(=O)N[C@@H](Cc2ccccc2)C[C@H](C)C(=O)OC)cs1)C(C)C`: the growth is 20.2% in the experiment with MOLT-4 leukemia; 14.7% with SR leukemia; 17.7% with RPMI-8226 leukemia; 22.8% with OVCAR-8 ovarian; 74.3% with OVCAR-5 ovarian; 44.1% in the experiment on SK-OV-3 ovarian. For the same molecule, the growth is 49.5% with IGROV1 ovarian; -18.4% (active) in the experiment with OVCAR-3 ovarian; 70.6% in the experiment on NCI/ADR-RES ovarian; 52.6% in the experiment with T-47D breast; 5.49% (active) with BT-549 breast; -24.6% (active) in the experiment on MDA-MB-435 melanoma. The growth is 25.8% in the experiment with SW-620 colon, 18.9% with MCF7 breast, 2.48% (active) in the experiment on HCT-116 colon and 16.1% in the experiment with KM12 colon.
Regarding `O=[N+]([O-])c1ccc(P(=O)(O)O)cc1`, the growth in the experiment with MOLT-4 leukemia is 102%; with SR leukemia it was 94.8%; in the experiment with RPMI-8226 leukemia it was 108%; in the experiment with OVCAR-8 ovarian, 103%; in the experiment with OVCAR-5 ovarian, 101%; with SK-OV-3 ovarian, 99.8%. The growth with IGROV1 ovarian was 102%; with OVCAR-3 ovarian, 113%; in the experiment on NCI/ADR-RES ovarian, 103%; in the experiment on BT-549 breast, 89.9%; with MDA-MB-435 melanoma, 101%; in the experiment on SW-620 colon it was 105%. For the same molecule, the growth was 91.2% in the experiment with MCF7 breast, 96.6% in the experiment with HCT-116 colon, 102% in the experiment with HCC-2998 colon and 115% with KM12 colon.
